Only some compounds are listed: those with a hit (about 0.93% of all), similar ones and a draw of the others.
HIF act: HIF pathway transcriptional activation; U2OS HRE-luciferase reporter, luminescence; normalized: DMSO 0%, desferrioxamine 100%; activation, % at 7.5 µM (by protocol); 300,000 tested, 0.32% active; AID 1910;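 active = mean activation of at least 10% of the iron chelator positive control signal, with at least half of replicates also reaching 10%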
Jurkat NFkB inh: lowers PMA/ionomycin-induced NF-kB signal in Jurkat cells | PMA/ionomycin-induced NF-kB luciferase reporter, luminescence | inhibition, % at 4 µM | 330,000 tested, 0.53% active | AID 435003; in the data active = inhibition above about 50%
697 NFkB inh: inhibitors of the PMA/ionomycin-induced NF-kB reporter in 697 B cells; inhibition, % at 4 µM; AID 435022; 330,000 tested, 0.33% active; 697 B-cell NF-kB luciferase reporter, 16 h; in the data active = inhibition above about 35%
F508del corr: CFTR F508del correction in bronchial cells | CFBE cells, YFP halide quenching; stimulated with forskolin plus potentiator P3; % fluorescence drop versus neutral controls | activity (quench increase), % at 7.58 µM | 350,000 tested, 0.36% active | AID 720511;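 active = mean added fluorescence quench of at least 8% versus neutral control, with both replicates also reaching 8%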;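 also: cells transiently co-express mutant CFTR-F508del with the halide-sensitive YFP; corrector assay measuring rescue of mutant channel to the surface after 24 h compound exposure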
697 NFkB conf: inhibitors of the PMA/ionomycin-induced NF-kB reporter in 697 B cells, retest; inhibition, % at 4 µM; 2,000 tested, 35% active; shares compounds with 697 NFkB inh; AID 449746; 697 B-cell NF-kB luciferase, 16 h; in the data active = inhibition mostly above about 28%, no sharp cut-off; inactive = mostly below about 22%
* = called active by the depositor; i = inactive; nt = no result shown.

SMILES | HIF act | Jurkat NFkB inh | 697 NFkB inh | F508del corr | 697 NFkB conf
O=C(c1ccncc1)N(Cc1ccco1)Cc1cc2ccccc2[nH]c1=O | -0.7 | 15.3 | 5.5 | nt | nt
C[C@H](NC(=O)C[C@H]1C[C@H]2c3cc(NC(=O)C4CCOCC4)ccc3O[C@H]2[C@H](CO)O1)c1ccccc1 | nt | nt | nt | -0.5 | nt
Fc1cccc(/C=N/Nc2ccc3ccccc3n2)c1 | -0.9 | -89.7 | -282.2 | -0.7 | -262.6
Cn1c(=O)cc(SCC(=O)N2CCN(C3CCCCC3)CC2)c2ccccc21 | 0.1 | -9.0 | 37.9* | -1.9 | 22.9
COC(=O)c1c(NC(=O)c2ccco2)sc2c1CCN(C(C)=O)C2 | -19.6 | -6.6 | 38.3* | -2.2 | 9.4
COc1ccc(NS(=O)(=O)c2cc(NC(=O)c3cc(=O)c4ccccc4o3)ccc2OC)cc1 | -0.5 | 6.7 | 38.3* | -2.7 | 32.7*
Cc1ccc(/C=C2\SC(=S)N(CCCC(=O)Nc3cccnc3)C2=O)cc1 | -2.1 | 18.2 | 90.1* | nt | 99.3*
COc1ccc(C(=O)Nc2nnc(Cc3cccs3)s2)cc1OC | -0.8 | 12.2 | 36.1* | nt | 36.8*
COc1ccc(C#Cc2ccc3c(c2)O[C@H](CN(C)C(=O)Nc2cccc(OC)c2)[C@@H](C)CN([C@H](C)CO)S3(=O)=O)cc1 | nt | nt | nt | -0.3 | nt
COc1ccc(S(=O)(=O)Cc2ccc(C(=O)N3CCN(c4cccc(C)c4C)CC3)o2)cc1 | nt | 48.5 | -24.7 | 2.2 | nt
Fc1cc(Br)ccc1NC(=S)Nc1ccccc1 | 2.4 | -3.8 | -3.7 | nt | nt
Cc1ccc(/C=C2\SC(=S)N(CCCC(=O)Nc3cc(C)on3)C2=O)cc1 | -2.0 | -4.7 | 52.5* | 1.2 | 58.9*
N=c1ccn(Cc2c(Cl)cccc2Cl)cc1 | -0.4 | 41.6 | 46.6* | 0.8 | 56.9*
C[C@H]1CN([C@@H](C)CO)C(=O)c2ccccc2-c2ccccc2CO[C@H]1CN(C)S(=O)(=O)CC(F)(F)F | nt | nt | nt | 0.2 | nt
Cc1cccc(/C=C/c2nc3ccccc3c(=O)[nH]2)c1 | 1.5 | -44.6 | -172.2 | 0.0 | nt
Cc1ccccc1S(=O)(=O)NCC[C@@H]1CC[C@H](NS(=O)(=O)c2ccccc2C)[C@@H](CO)O1 | nt | nt | nt | -1.5 | nt
CCOC(=O)N1CCN(CC(=O)Nc2ccc([N+](=O)[O-])cc2C(=O)Nc2ccccc2F)CC1 | -0.2 | 41.8 | 38.3* | -3.1 | 38.7*
CCOc1ccc(-n2nc3ccc(N)cc3n2)cc1 | -0.4 | -55.7 | -71.9 | 4.4 | nt
Cc1ccc(/C=C2\SC(=S)N(CCC(=O)NNC(=O)c3ccncc3)C2=O)cc1 | -2.8 | -5.5 | 43.8* | -1.3 | 30.7*
CCCOc1ccccc1/C=C1\SC(N2CCCCC2)=NC1=O | -11.2 | -57.3 | -299.7 | 5.0 | -286.9
CCn1c(=O)cc(SCC(=O)N2CCC(C)CC2)c2ccccc21 | -0.2 | 11.3 | 59.2* | nt | 44.6*
CCN(C(=O)CN1C(=O)NC2(CCc3ccccc32)C1=O)C1CCCCC1 (stereo not drawn) | -0.5 | 7.8 | 41.7* | -1.8 | 22.5
CCOC(=O)c1nc2nc(-c3cccs3)cc(C(F)(F)F)n2n1 | -0.2 | 35.3 | -21.2 | nt | nt
COc1ccc(C(=O)Nc2cccc(NC(=O)c3ccc(OC)c(OC)c3)n2)cc1OC | 0.6 | 40.5 | 38.5* | 3.0 | 46.5*
Nc1ccc(-c2cc3ccccc3oc2=O)cc1 | -1.8 | -23.4 | 60.6* | 0.9 | 48.2*
SMILES | HIF act | Jurkat NFkB inh | 697 NFkB inh | F508del corr | 697 NFkB conf
Cc1ccc(S(=O)(=O)/N=C2\C=C(Nc3cccc(C(=O)O)c3)C(=O)c3ccccc32)cc1 | 1.6 | -4.8 | -61.3 | -3.9 | nt
COC(=O)c1cc2c(=O)c3ccccc3oc2nc1C | 2.5 | nt | nt | -1.7 | nt
COCC(=O)N(C)C[C@@H]1Oc2cc(C#Cc3ccccc3)ccc2S(=O)(=O)N([C@@H](C)CO)C[C@H]1C | nt | nt | nt | 1.5 | nt
CCCNC(=O)CSCc1nc(-c2ccc(SC)cc2)oc1C | 0.4 | -11.2 | 48.3* | 4.9 | 42.2*
CCC(=O)N1CC2(C1)[C@H](c1ccccc1)[C@H](CO)N2C(=O)NC(C)C | nt | nt | nt | -2.3 | nt
Cc1ccc(NC(=O)Cc2nn(C)c(=O)c3ccccc23)cc1F | -0.2 | 47.6 | 20.4 | nt | nt
CCn1c(=O)c2cc(C(=O)N3CCCC3)sc2c2ccccc21 | -0.2 | -7.6 | 53.3* | nt | 31.7*
C[C@@H]1CCCCO[C@@H](CN(C)S(=O)(=O)c2cn(C)cn2)[C@@H](C)CN([C@H](C)CO)C(=O)c2cc(NC(=O)c3ccccc3)ccc2O1 | nt | nt | nt | 1.9 | nt
Cc1cc(C(=O)Nc2c(C)nn(Cc3c(Cl)cccc3Cl)c2C)no1 | -0.2 | -28.6 | -97.6 | nt | nt
CN1C(=O)c2cc(NC(=O)Nc3ccccc3)ccc2OC[C@@H]2O[C@H](CC(=O)NC3CCC3)CC[C@@H]21 | nt | nt | nt | -0.1 | nt
CCN1CCN(C(=O)CSc2cc(=O)n(CC)c3ccccc23)CC1 | 0.6 | -3.5 | 38.8* | nt | 53.7*
O=C(CN1C(=O)NC2(CCCCCC2)C1=O)c1ccc2c(c1)OCCO2 | 3.0 | -110.1 | -266.5 | nt | -131.8
CCOc1ccc(C(=O)Nc2cc(C)c3c(=O)oc4ccccc4c3n2)cc1 | -0.2 | -9.2 | -8.9 | 0.6 | nt
CCOC(=O)/C(C#N)=C/c1cc(C)n(-c2ccccc2)c1C | -0.1 | -81.0 | -289.4 | nt | -114.7
c1ccc2nc(-c3ccc(N4CCOCC4)cc3)ccc2c1 | -6.7 | -66.8 | -348.2 | nt | -291.1
CCOC(=O)C1CCN(c2ncnc3c2cnn3-c2ccc(OC)cc2)CC1 | nt | -4.1 | 47.1* | nt | 36.5*
COc1ccc2[nH]c3c(c2c1)CCN1C(=O)C(CC(=O)NCc2cccc(C(F)(F)F)c2)C[C@H](C(=O)N(C(C)C)C(C)C)[C@@]31C (stereo partly drawn) | nt | nt | 35.1* | 3.8 | 24.5
Cc1ccc2c(c1)Oc1ccc([N+](=O)[O-])cc1C(=O)N2 | 0.0 | -4.0 | 7.4 | -0.4 | nt
O=C(c1cccs1)N(Cc1nc2sc3c(c2c(=O)[nH]1)CCCC3)C1CCCC1 | -1.5 | -15.3 | -323.7 | nt | -299.9
COC(=O)[C@@H]1[C@@H](CO)[C@@H]2Cn3c(ccc(-c4ccccc4F)c3=O)[C@@H]2N1Cc1ccccc1 | nt | nt | nt | 2.6 | nt
CCCNC(=O)N[C@H]1CC[C@H](CC(=O)NC2CCCCC2)O[C@H]1CO | nt | nt | nt | -0.7 | nt
CC(C)NC(=O)N(C)C[C@H]1Oc2cc(C#C[C@H](C)O)ccc2S(=O)(=O)N([C@@H](C)CO)C[C@@H]1C | nt | nt | nt | 1.2 | nt
CCn1c(=O)cc(SCC(=O)N2CCN(C)CC2)c2ccccc21 | 0.8 | -4.2 | 41.9* | nt | 34.4*
NC(=O)c1nsc(C(=O)N(c2ccccc2F)C(C(=O)NCc2ccccc2)c2ccc(O)cc2)c1N (stereo not drawn) | -0.8 | 44.0 | 35.4* | -0.6 | 22.1
C[C@@H]1CN([C@@H](C)CO)C(=O)c2cc(-c3cccnc3)cnc2O[C@@H]1CN(C)C(=O)c1ccccc1F | nt | nt | nt | -1.1 | nt
SMILES | HIF act | Jurkat NFkB inh | 697 NFkB inh | F508del corr | 697 NFkB conf
N=c1ccn(Cc2ccccc2Cl)cc1 | 0.6 | 41.0 | 46.2* | nt | 48.5*
CCCNC(=O)C[C@@H]1CC[C@H]2[C@@H](COC[C@H](O)CN2Cc2ccc(Cl)c(Cl)c2)O1 | nt | nt | nt | 5.1 | nt
C[C@@H]1CN([C@H](C)CO)S(=O)(=O)c2ccc(-c3ccc(C(=O)N(C)C)cc3)cc2O[C@H]1CN(C)C(=O)C1CC1 | nt | nt | nt | 0.5 | nt
COc1ccc(C(=O)Nc2ccc3ncccc3c2)cc1 | 0.0 | -103.0 | -290.4 | -1.4 | -333.0
COc1ccc(NC(=O)Nc2cccc3c2O[C@H](CN(C)S(=O)(=O)c2ccccc2)[C@@H](C)CN([C@@H](C)CO)C3=O)cc1 | nt | nt | nt | -2.7 | nt
Cc1cc(NC(=O)c2ccccc2)nc2c1c(=O)oc1ccccc12 | 0.2 | -6.2 | 35.0* | 1.8 | 9.5
